Screens as filed in PubChem.
Neddyl block = inhibitors of cullin neddylation, primary screen, biochemical, TR-FRET, uHTS, NAE and Ubc12. inhibition, % at 25 µM. actives 0.58% (n = 360,000). AID 651699, 2012; in the data active = inhibition above about 36%
TLR4 MyD88 comp = inhibitors of TLR4-MyD88 association in cells, primary screen, cell-based, HeLa CL3-4, BLA complementation, FRET ratio | HeLa CL3-4 TLR4/MyD88 BLA complementation | inhibition, % at 8.4 µM | Toll-like receptor 4 (Homo sapiens) + Myeloid differentiation primary response protein … | actives 0.18% (n = 200,000); in the data active = inhibition above about 25%;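 also: 0% = vehicle and 100% = reference inhibitor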
TLR9-MyD88 inh = inhibitors of TLR9-MyD88 association in cells, primary screen, cell-based, CHO, BLA complementation, fluorescence. CCF4 FRET ratio. inhibition, % at 4.98 µM. actives 0.21% (n = 340,000);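 active = inhibition above the mean over all tested compounds plus 3 SD, cut at about 21% in these data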;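 also: 0% = DMSO only wells and 100% = clavulanate BLA inhibitor control wells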
GC-A act = GC-A stimulated cGMP production enhancers – HEK293 GC-A cells, cGMP TR-FRET, EC30 ANP, primary screen; 0% at EC30 ANP, 100% saturating ANP; activation, % at 10 µM; actives 0.14% (n = 370,000); AID 1671463, 2021; in the data active = activation above about 40%
NOD2 RIPK2 PPI = NOD2-RIPK2 binding disruptors in cells, primary screen, fluorescence, CHO cells, BLA complementation; Receptor-interacting serine/threonine-protein kinase 2 (Homo sapiens), O43353; CCF4 ratio; inhibition, % at 4.98 µM; actives 0.38% (n = 360,000); AID 624267, 2012; in the data active = inhibition above about 21%;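 also: 0% = vehicle only and 100% = reference blocker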
Target sequence (O43353 whole entry, looked up): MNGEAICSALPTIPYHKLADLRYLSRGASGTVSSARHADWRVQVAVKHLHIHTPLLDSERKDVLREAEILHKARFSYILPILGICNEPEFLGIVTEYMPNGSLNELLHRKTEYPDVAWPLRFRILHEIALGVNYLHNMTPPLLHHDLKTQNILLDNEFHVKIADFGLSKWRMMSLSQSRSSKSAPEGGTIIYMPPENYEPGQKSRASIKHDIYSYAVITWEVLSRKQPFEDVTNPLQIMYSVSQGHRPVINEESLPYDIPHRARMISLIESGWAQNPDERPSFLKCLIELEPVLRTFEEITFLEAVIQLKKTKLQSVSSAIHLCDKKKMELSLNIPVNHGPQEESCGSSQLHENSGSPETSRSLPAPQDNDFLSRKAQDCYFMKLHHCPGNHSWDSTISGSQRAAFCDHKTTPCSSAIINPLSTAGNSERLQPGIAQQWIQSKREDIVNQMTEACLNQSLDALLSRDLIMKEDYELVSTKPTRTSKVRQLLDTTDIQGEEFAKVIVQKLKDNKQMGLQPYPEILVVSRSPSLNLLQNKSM
GC-B act = human GC-B receptor activators, primary screen, HEK293 GC-B cells, cGMP TR-FRET, EC30 CNP; 0% at EC30 CNP, 100% saturating CNP; activation, % at 10 µM; AID 1920062, 2024; actives 0.11% (n = 370,000);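 active = activation at 10 µM reaching about 35% in either raw or pattern-adjusted values, limit read from the data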
NOD2-RIPK2 conf = NOD2-RIPK2 binding disruptors, retest, confirmation, fluorescence, CHO cells, BLA complementation, triplicate. shares compounds with NOD2 RIPK2 PPI. CCF4 FRET. inhibition, % at 4.98 µM. actives 70% (n = 1,200). AID 624370, 2012;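 active = mean inhibition across replicates above a set limit taken from the earlier primary screen, cut at about 21% in these data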;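 also: 0% = DMSO-only wells and the high end = clavulanate BLA-blocked wells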
BLA counter = hits BLA reporter in NOD2-RIPK2 inhibitor counterscreen | shares compounds with NOD2 RIPK2 PPI | CHO BLA reporter, CCF4 FRET ratio | inhibition, % at 4.98 µM | actives 57% (n = 1,200);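 active = mean inhibition above the low-control mean inhibition plus three low-control SD, cut at about 11% in these data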;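 also: 0% = DMSO only wells and 100% = clavulanate high control wells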
* marks the source's active call; other numbers are inactive results; i = inactive; nt = not tested or not shown. An excerpt weighted towards active compounds, which were near 1.2% of everything screened.

SMILES | Neddyl block | TLR4 MyD88 comp | TLR9-MyD88 inh | GC-A act | NOD2 RIPK2 PPI | GC-B act | NOD2-RIPK2 conf | BLA counter
Cc1nc(N2CCN(C)CC2)c2sc(=S)n(-c3ccccc3)c2n1 | -4 | -14 | 4 | -2 | 4 | -10 | nt | nt
COc1ccc(CCN2C(=O)C=CC2=O)cc1OC | -4 | nt | 7 | 16 | 43* | 4 | 51* | 12*
COc1ncc(-c2ccc(N3C(c4ccc([N+](=O)[O-])cc4)=Cc4ccccc4C3CC(C)=O)cc2)cn1 (configuration not stated) | -5 | nt | nt | 5 | 34* | 5 | 13 | 18*
C=CCn1c(-c2oc3nc(-c4ccccc4)cc(-c4ccccc4)c3c2N)n[nH]c1=S | 23 | 8 | 1 | -8 | 34* | -3 | 87* | 88*
CC(C)(C)NC(=O)C(c1ccnc2ccccc12)n1c(=O)c(-c2cc3ccccc3[nH]2)nc2ccccc21 (configuration not stated) | nt | nt | nt | -2 | 49* | -10 | 46* | 65*
CC1(C(=O)N2CCC(Oc3cccnc3)CC2)CC1 | nt | nt | nt | 2 | nt | -4 | nt | nt
O=C(/C=C1\C(=O)Nc2ccccc21)/C=C1\C(=O)Nc2ccccc21 | 2 | nt | 14 | -24 | 25* | -18 | 74* | 16*
COC(=O)c1ccc2nc(-c3ccccc3)c(Cc3cccc(F)c3)n2c1 | 32 | nt | nt | 21 | -1 | 31 | nt | nt
CCOc1ccc2nc3ccc4[nH]onc4c3c2c1 | nt | 34* | 17 | 10 | 34* | -5 | 28* | 37*
NC(=S)N/N=C1\CC(c2ccc3c(c2)OCCCO3)Oc2ccc(F)cc21 (configuration not stated) | -18 | nt | 10 | 16 | -1 | 22 | nt | nt
Cc1cc(N2CCN(C)CC2)ccc1NC(=O)c1c2c(nc3ccccc13)CCN(Cc1ccccc1)C2 | -19 | -16 | -59 | nt | 34* | nt | 47* | 9
O=C1/C(=C\c2ccc(Cl)c(Cl)c2)CN(C(=O)CCN2CCOCC2)C/C1=C/c1ccc(Cl)c(Cl)c1 | 4 | nt | -7 | -11 | 39* | 21 | 76* | 5
Cc1ccc(S(=O)(=O)Oc2ccccc2/C=N/NC(N)=S)cc1 | 4 | -9 | -4 | -11 | 24* | -8 | 11 | 0
CC(=O)Nc1cccc(-c2ccnc3c2CC(C)(C(=O)NCc2ccncc2)O3)c1 (configuration not stated) | 10 | nt | nt | 0 | 21* | -5 | 4 | -1
CCCCCCCCN1C(=O)[C@@H](CC(=O)N2CCN(C(=O)c3ccco3)CC2)C[C@@]2(C(=O)OC)C1=C[C@H](C1CCCC1)O[C@@H]2C | nt | nt | nt | -4 | nt | -1 | nt | nt
CCOc1ccc(S(=O)(=O)N2CCOCC2)c2ccccc12 | 4 | nt | -1 | -8 | 2 | 1 | nt | nt
O=C(/C=C/N1CCOCC1)c1cc2ccccc2o1 | -12 | -2 | -1 | -1 | 2 | 9 | nt | nt
CCNC(=O)N(C)[C@H]1C[C@H]2c3[nH]c4c(-c5ccc6c(c5)OCO6)cccc4c3CCN2C(=O)[C@H]1[C@H](C)O | nt | nt | nt | -3 | nt | -2 | nt | nt
Cc1onc(-c2ccccc2)c1NC(=O)Nc1c(-c2ccccc2)noc1C | -10 | -6 | -10 | -2 | 10 | 0 | nt | nt
Cc1ccccc1CN[C@@H]1CC[C@@]23CCCN2C(=O)CCC[C@H]3C1 | nt | nt | nt | -2 | nt | 0 | nt | nt
Fc1ccc(C2=CC(c3ccco3)n3ncnc3N2)cc1 (configuration not stated) | nt | -6 | 35* | nt | 36* | nt | 3 | 12*
Cc1ccc(/C=N/Nc2ccnc3cc(Cl)ccc23)c(C)c1 | 45* | -11 | 19 | 0 | 21* | -14 | 30* | 42*
CCOc1cc(/C=C2\C(=O)ON=C2c2ccccc2)ccc1OC | 2 | nt | -1 | 29 | -4 | 10 | nt | nt
CCOc1ccc(/C=C(\C#N)C(=O)c2c(C)[nH]c3ccccc23)cc1OC | 7 | -17 | -8 | 11 | 22* | 5 | 2 | -6
COc1ccc(NC(=O)CCNC(=O)C2CCN(S(=O)(=O)c3ccccc3)CC2)cc1OC | -4 | nt | -4 | 2 | 9 | -7 | nt | nt
SMILES | Neddyl block | TLR4 MyD88 comp | TLR9-MyD88 inh | GC-A act | NOD2 RIPK2 PPI | GC-B act | NOD2-RIPK2 conf | BLA counter
CN(CCCNC(=O)c1cc2c(=O)[nH]c3ccccc3c2n1C)Cc1ccccc1 | 21 | 1 | -4 | -2 | -12 | -4 | nt | nt
OC[C@@H]1CN(Cc2ccco2)C[C@H](n2cnc3c(NC4CCCC4)ncnc32)O1 | 9 | nt | nt | 2 | -6 | 1 | nt | nt
CC[C@H]1CN2CCc3cc(OC)c(OC)cc3C2C[C@@H]1C[C@H]1NCCc2cc(OC)c(OC)cc21 (some centres not stated) | -6 | nt | 3 | -1 | 23* | 0 | 27* | -8
CCOC(=O)C1CCN(Cc2cc(Cl)c3ccccc3c2O)CC1 | 38 | nt | 4 | nt | 28* | nt | 4 | 5
S=C(c1ccc(-c2ccc(Cl)cc2Cl)o1)N1CCCC1 | -3 | nt | nt | 8 | -10 | 30 | nt | nt
Clc1nc(Cl)c2ncn(-c3ccccc3)c2n1 | -104 | nt | 5 | 20 | 22* | 5 | 41* | 11*
Clc1ccc(OCCOc2ccc(Br)nc2Br)c(Cl)c1 | nt | nt | nt | 11 | nt | 3 | nt | nt
Cc1ccc(-n2c(SCC(=O)Nc3ccc4c(c3)OCCO4)nnc2-c2cccnc2)cc1 | nt | nt | nt | -5 | nt | -16 | nt | nt
CCOc1ccccc1C=NNC(=O)CCCCC(=O)NN=Cc1ccccc1OCC | 4 | nt | -7 | -6 | 1 | -2 | nt | nt
S=C(c1ccc(-c2ccccc2Cl)o1)N1CCOCC1 | -36 | 2 | -3 | nt | 22* | nt | 6 | -1
COC(=O)[C@]12C[C@H](CC(=O)NCc3cccc4ccccc34)C(=O)N(CCC3=CCCCC3)C1=C[C@H](COCc1ccccc1)O[C@@H]2C | nt | nt | nt | 0 | nt | -2 | nt | nt
